Bioassay records from PubChem BioAssay.
Shown are actives, neighbours in structure and some others; about 12% of the full set was active somewhere.
Sm TGR inh: inhibitors of Schistosoma mansoni thioredoxin glutathione reductase; Q962Y6; purified TGR, DTNB reduction, TNB absorbance 405 nm; actives 3% (n = 360,000); Potency, µM (series often up to 114 µM), hits mostly inhibitors; also: nearly all actives have a fitted effect of over 60% in size
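Kinetic colorimetric format: TGR-catalysed, NADPH-driven DTNB reduction monitored via TNB absorbance. Enzyme dispensed at 20 nM; compound exposure 15 min at room temperature before reaction start.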
AmpC no deterg: inhibitors of E. coli AmpC beta-lactamase without detergent; AmpC nitrocefin hydrolysis, absorbance 480 nm, 0.0001% Triton; actives 0.52% (n = 330,000); Potency, µM (top dose mostly 57.1 µM), usual class: inhibitors; also: nearly all actives have a fitted effect of over 20% in size
Target sequence (P00811 whole entry, looked up): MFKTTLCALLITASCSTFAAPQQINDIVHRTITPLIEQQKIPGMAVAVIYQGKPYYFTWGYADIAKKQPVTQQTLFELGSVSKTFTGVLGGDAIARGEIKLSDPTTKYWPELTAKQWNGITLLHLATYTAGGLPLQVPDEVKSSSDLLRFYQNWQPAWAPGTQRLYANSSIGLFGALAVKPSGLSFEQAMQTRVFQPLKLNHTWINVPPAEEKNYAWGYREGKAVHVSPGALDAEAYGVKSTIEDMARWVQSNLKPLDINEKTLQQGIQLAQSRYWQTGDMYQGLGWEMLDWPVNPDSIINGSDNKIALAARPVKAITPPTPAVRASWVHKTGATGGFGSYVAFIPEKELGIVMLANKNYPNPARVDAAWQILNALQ
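AmpC (5.3 nM in the dispensed reagent) in 20 mM phosphate pH 7.0 with 0.01% (detergent screen) or 0.0001% Triton X-100 was preincubated with compounds for 15 min at room temperature. Nitrocefin was then added from an 800 uM solution, and hydrolysis was followed at 480 nm.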
Pf growth 48h: P. falciparum growth inhibition at 48 hours (one generation). P. falciparum luciferase growth in erythrocytes, 48 h. Potency, µM (titrated, usually from 28.7 µM), usual class: inhibitors. actives 5.9% (n = 310,000)
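Compounds are pin-transferred into medium, infected erythrocytes (2% hematocrit, 0.1% parasitemia final) are added, and plates sit one parasite generation at 37 C in 5% CO2. Detection reagent is then added and luminescence measured.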
SARS PLpro yeast: inhibitors of SARS-CoV papain-like protease in yeast. S. cerevisiae expressing SARS-CoV PLpro, growth rescue. Potency, µM (top dose mostly 32.9 µM), usual class: activators. actives 0.19% (n = 330,000). AID 485353; calls by dose curve; also: nearly all actives have a fitted effect of over 55% in size
AmpC detergent: inhibitors of E. coli AmpC beta-lactamase with detergent; P00811; AmpC hydrolysis of nitrocefin, absorbance 480 nm, 0.01% Triton; Potency, µM (top dose mostly 114 µM), most hits filed as inhibitors; actives 0.041% (n = 370,000); AID 485294; also: nearly all actives have a fitted effect of over 25% in size
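AmpC (5.3 nM in the dispensed reagent) in 20 mM phosphate pH 7.0 with 0.01% (detergent screen) or 0.0001% Triton X-100 was preincubated with compounds for 15 min at room temperature. Nitrocefin was then added from an 800 uM solution, and hydrolysis was followed at 480 nm.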
Pf growth 96h: P. falciparum growth inhibition at 96 hours. P. falciparum luciferase reporter growth, 96 h. Potency, µM (doses to about 28.7 µM), most hits filed as inhibitors. actives 6.9% (n = 320,000). AID 504834
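Luminescence readout: decreased luciferase signal marks inhibited growth of reporter-expressing P. falciparum in infected red cells (2% hematocrit, 0.05% parasitemia final), exposed to compound two generations (96 h, 37 C, 5% CO2).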
Numbers stand for hits; – = inactive; ? = inconclusive; · = no result given; [ ] = dose if it differs, or a comment. Unless noted, calls follow the shape of the dose curve; as a rule, active = well fitted curve in the direction sought with a large enough effect; inconclusive = small, poorly fitted or top-dose-only effect, or another doubt; inactive = no such curve, though single readings can be large; an effect the other way counts as inactive or inconclusive.

SMILES | Sm TGR inh | AmpC no deterg | Pf growth 48h | SARS PLpro yeast | AmpC detergent | Pf growth 96h
CCCCn1c(-c2ccc(Cl)c(Cl)c2)nc2cc3[nH]c(=O)c(C(C)C)nc3cc21 | – | – | ? | – | ? | 4.7µM
CCOc1cc(CNc2ccc(N(C)C)cc2)cc(Br)c1OCC(=O)NC(C)(C)C | – | ? | 0.657µM | – | – | ?
Brc1ccc2ncnc(Nc3ccc(N4CCOCC4)cc3)c2c1 | – | – | ? | – | ? | –
COC(=O)c1ccc(CNC(=O)CNc2cc(C(F)(F)F)ccc2N2CCOCC2)cc1 | –[11.4 µM] | – | · | – | – | 8.3µM
COc1cc(C2c3c(-c4ccccc4O)n[nH]c3C(=O)N2Cc2ccco2)ccc1OCC(C)C (stereo not drawn) | – | · | · | · | – | ·
Cc1ccc2nc(-c3ccccn3)cc(C(=O)NCCc3ccc(F)cc3)c2c1 | – | – | ? | – | – | ?
COc1ccc(NC(=O)N2CCC(CO)(CC3CCCCO3)CC2)c(OC)c1 (stereo not drawn) | – | – | – | – | – | –
CC(=O)Nc1sc(N/N=C\c2ccco2)nc1-c1cccs1 | ? | – | ? | – | – | ?
COc1ccc(-n2c(SCCNCCO)nc3sc4c(c3c2=O)CCCC4)cc1 | – | – | 13µM | – | – | 9.3µM
Cc1cccc(C)c1NS(=O)(=O)c1cc2c3c(c1)CC(=O)N3CCC2 | – | – | 9.3µM | – | – | ?
COc1cc(/C=N/NC(=S)NC2CC3C=CC2C3)cc(OC)c1OC (stereo not drawn) | – | – | 5.2µM | – | – | 2.9µM
Cc1csc(NC(=O)CN2C(=O)c3ccccc3S2(=O)=O)n1 | – | – | – | – | – | 13.1µM
CCOC(=O)c1sc2nc(NC(=O)COc3ccccc3)sc2c1C | – | – | · | – | – | 1.65µM
Cc1ccc2c(c1)nnn2C1CCN(CC(=O)N(c2ccccc2)c2ccccc2)CC1 | – | – | 6.6µM | – | – | 12µM
COc1ccc(CC(=O)NC2CC(C)(C)NC(C)(C)C2)cc1OC | – | – | – | – | – | –
CCOP(=O)(OCC)C(NS(=O)(=O)c1ccccc1)C(Cl)(Cl)Cl (stereo not drawn) | 14µM | – | – | – | – | –
CCOc1ccc(-c2nc(SCC(=O)NCCOC)c(-c3ccc(OC)c(OC)c3)[nH]2)cc1 | – | · | · | · | – | ·
O=C(NC1CC2CCCC(C1)N2Cc1ccccc1)c1ccc([N+](=O)[O-])cc1 (stereo not drawn) | – | – | – | – | ? | 0.37µM
COc1cc(/C=C/CN2CCC(CO)(CC3CCCCO3)CC2)ccc1O (stereo not drawn) | 13µM | – | – | – | – | –
O=C1Nc2cc(C(=O)NCCCN3CCCC3)ccc2S/C1=C\c1ccccc1 | – | – | 9.28µM | – | – | –
CCCc1cc(=O)[nH]c(SCC(=O)Nc2c(C)n(C)n(-c3ccccc3)c2=O)n1 | · | – | · | – | · | ·
Cc1ccc(S(=O)(=O)CC(CN2CCCCC2)N2CCCCC2)cc1 (stereo not drawn) | · | – | 8.3µM | – | – | ?
O=C(Nc1ccc(F)cc1)N(CCCN1CCOCC1)Cc1cc2cc3c(cc2[nH]c1=O)OCO3 | – | – | 13.1µM | – | ? | –
CC(=O)NC(C)CCc1ccccc1 (stereo not drawn) | – | – | – | – | – | –
O=C(c1ccc([N+](=O)[O-])o1)N(Cc1nnc(-c2ccccc2Cl)o1)C1CC1 | 50µM | – | ? | – | – | ?
SMILES | Sm TGR inh | AmpC no deterg | Pf growth 48h | SARS PLpro yeast | AmpC detergent | Pf growth 96h
Cc1ccc(CCNC(=O)c2cccc(Nc3nc4ccccc4nc3-n3nc(C)cc3C)c2)cc1 | – | · | · | · | – | ·
Cc1ccccc1NC(=O)CSc1nnc(-c2ccco2)c(-c2ccco2)n1 | 3.55µM | – | ? | – | – | –
CC(C(=O)NC1C(=O)N2C(C(=O)O)=C(CSc3nnnn3C)CSC12)n1cc(Br)cn1 (stereo not drawn) | 0.562µM | – | – | – | – | –
Cc1cc(C)c(C#N)c(OCC(=O)c2ccccc2)n1 | – | – | ? | – | – | –
CC(=O)N(c1ccccc1)C1CCCC1 | – | – | – | – | – | –
N#CC(C#N)=Cc1ccc(OCC(=O)N2CCOCC2)cc1 | 2.5µM | – | ? | – | – | ?
CCCCn1c(-c2ccc(C(C)(C)C)cc2)nc2cc3[nH]c(=O)c(C(C)C)nc3cc21 | – | – | ? | – | – | 4.7µM
O=C(C1CCN(c2nnc(-n3cccc3)s2)CC1)N1CCN(Cc2ccc3c(c2)OCO3)CC1 | – | – | ? | – | – | 1.5µM
CC(C)CCNC(=O)C12CN(Cc3ccccc3)CC1C(c1ccc([N+](=O)[O-])cc1)=NO2 (stereo not drawn) | – | – | ? | – | – | ?
CC1=C(C(=O)Nc2cccc(Cl)c2)C2(CCCCCC2)OC1=O | – | · | · | · | – | ·
Cc1ccc(S(=O)(=O)N2CCN(C(=O)c3n[nH]c(=O)c4ccccc34)CC2)cc1 | – | – | – | – | – | –
O=C(O)c1c2c(nc3ccccc13)-c1ccccc1CC2 | – | – | – | – | – | –
CCOC(=O)C(NC(=O)C(Cc1ccc(N(CCCl)CCCl)cc1)NC(C)=O)C(C)C (stereo not drawn) | · | – | – | – | – | –
COC(=O)C1=C(c2cccc(C#N)c2)C[C@@H]2CC[C@H]1N2C(=O)NCc1ccco1 | 35.5µM | – | – | – | – | –
CCOC(=O)N1CCC(N2CCN(S(=O)(=O)c3ccc4ccccc4c3)CC2)CC1 | – | – | · | – | – | 11.7µM
Cc1ccc(S(=O)(=O)N(C)Cc2ccc(-c3nnc4n3CCC4)cc2)cc1 | – | – | 10µM | – | – | –
CCOc1cc(/C=C2/C(=N)N3C(=NC2=O)SN=C3S(=O)(=O)C(C)C)ccc1OC(=O)c1ccco1 | – | – | – | ? | – | 8.28µM
CCOc1cccc(=O)c2c(C)n(Cc3ccco3)c(C)c12 | 39.8µM | – | 9.28µM | – | – | ?
O=S(=O)(CC(c1ccccc1)N1CCCCC1)c1ccc(Cl)cc1 (stereo not drawn) | – | – | – | – | – | –
COc1cc(COc2ccc3c(C)c(Cc4ccccc4)c(=O)oc3c2C)cc(OC)c1OC | – | – | ? | – | ? | 1.9µM
c1ccc(-c2cnc(CSc3ncnc4sccc34)o2)cc1 | 10µM | – | – | – | – | –
COc1cc(/C=C/CN2CCC(Oc3ccc(C(=O)N4CCCC4)cc3)CC2)ccc1O | 18µM | – | ? | – | ? | ?
COc1cc(-c2noc(C)c2C(=O)NCCc2ccccc2)cc(OC)c1OC | · | – | · | – | · | ·
Cc1cc(CC(C)CC(C)(C)C)n(O)c(=O)c1 (stereo not drawn) | · | · | 4.8µM | · | · | 3µM
COc1ccccc1N1CCN(c2ccnc3cc(Cl)ccc23)CC1 | – | – | ? | – | – | 0.465µM
C[N+](C)(C)CCOC(=O)C(O)(c1ccccc1)c1ccccc1 | · | · | – | · | · | 11µM
O=C(CC1C(=O)NCCN1Cc1ccc(-c2ccccc2)cc1)NC1CCC1 (stereo not drawn) | ? | – | ? | – | – | –
Cc1ccc(-n2nc(C(=O)Nc3ccc(C)c(F)c3)c3c4ccccc4n(C)c3c2=O)cc1 | – | · | · | · | – | ·
